Reference: article PMC5540273 (PLoS ONE, 2017)

The compounds below were run on DAPK3. Conditions: concentration: 1 μM, replicates: in singlicate; n = 1.
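Note: KINOMEscan kinase panel screen.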

Row | SMILES | %Inh
1 | COc1cc2ncnc(Nc3cccc(Br)c3)c2cc1OC.Cl [GI230329] | 9%
2 | CS(=O)(=O)CCNCc1nc(-c2ccc3ncnc(Nc4ccc(OCc5ccccc5)c(Cl)c4)c3c2)cs1.Cl [GW582764] | 0%
3 | COc1ccc2cc(-c3nc(-c4ccccc4C(C)C)[nH]c3-c3ccncc3)ccc2c1 [SB-660566] | 8%
4 | COc1ccc(Nc2nccc(N3CCC(NC(=O)C(C)c4ccc(Cl)cc4)CC3)n2)cc1 (stereo not shown) [GSK1379812] | 10%
5 | Cc1ccccc1-c1cc(-c2c[nH]nc2-c2ccccn2)ccn1 [GW680061] | 25%
6 | CC[C@@H]1CO[C@H](C(=O)Nc2ccccc2)CN1c1cc(-c2ccc3c(N)n[nH]c3c2)nc(NC)n1 [GSK2376236] | 47%
7 | O=C1NC(=O)C(c2ccc(Cl)cc2)=C1Nc1cccc(Cl)c1 [SB-317651] | 18%
8 | Cc1c(Cn2c3ccccc3n3c(=O)cc(N4CCOCC4)nc23)cccc1C(F)(F)F [GSK2306394] | 0%
9 | Cc1ccc(NC(=O)Nc2ccccc2F)cc1-c1ccc(C(=O)Nc2ccncc2)cc1 [GSK1398477] | 0%
10 | O=c1cc(N2CCOCC2)nc2n(Cc3cccc(Cl)c3Cl)c3ccccc3n12 [GSK2299009] | 11%
11 | CC(=O)c1c(C)c2cnc(Nc3ccn(C)n3)nc2n(C2CCCC2)c1=O | 3%
12 | COc1cccc(CNC(=O)NC2CCN(c3ccnc(Nc4ccc(F)cc4)n3)C2)c1 (stereo not shown) [GSK1379723] | 7%
13 | CC(=O)c1c(C)c2cnc(Nc3ccc(N4CCNCC4)cn3)nc2n(C2CCCC2)c1=O | 6%
14 | COc1cccc(C2=C(Nc3cc(Cl)c(O)c(Cl)c3)C(=O)NC2=O)c1 [SB-390767] | 17%
15 | Cc1ccccc1Cn1ccn2c(=O)cc(N3CCOCC3)nc12 [GSK2269905] | 0%
16 | Fc1ccc(-c2nn3cccc(F)c3c2-c2ccncc2)cc1 [GW475620] | 5%
17 | Cc1nccc(-c2c(-c3ccc(F)cc3)ncn2CCCN2CCOCC2)n1.Cl [SB-282975] | 0%
18 | Cc1cccc2c(-c3ccncn3)c(-c3ccc(F)cc3)nn12 [GW515532] | 0%
19 | COc1ccc(Nc2nccc(NCCNC(=O)Nc3cc(C)ccc3C)n2)cc1 [GSK1379899] | 0%

Row | SMILES | %Inh
20 | Nc1nccc(-c2c(-c3ccc(F)cc3)ncn2C2CCN(Cc3ccccc3)CC2)n1 [SB-219980] | 0%
21 | CS(=O)(=O)Cc1ccc(Nc2nccc(-c3c(-c4cccc(NC(=O)C5CCCCC5)c4)nn4ncccc34)n2)cc1 [GSK350559] | 0%
22 | Cc1ccc(NC(=O)Nc2ccc(Cl)c(C(F)(F)F)c2)cc1-c1ccc(C(=O)Nc2ccncc2)cc1 [GSK1398470] | 0%
23 | O=c1cc(N2CCOCC2)nc2n(Cc3ccccc3F)ccn12 [GSK2297428] | 13%
24 | O=C(Nc1n[nH]c2nc(-c3ccco3)c(Br)cc12)C1CCN(Cc2ccccc2)C1.O=C(O)[C@H](O)[C@@H](O)C(=O)O (stereo not shown) [SB-742034] | 17%
25 | CCn1c(-c2c(N)noc2C)nc2cnccc21 [SB-737856] | 0%
26 | Cn1cnc2c(N)ncnc21 [SKF-97623] | 0%
27 | O=C(Nc1n[nH]c2cc(-c3ccsc3)ccc12)C1CC1 [SB-732932] | 40%
28 | CN1c2ccc(-c3ccc(C(N)=O)cc3)cc2-c2[nH]ncc2S1(=O)=O | 26%
29 | Cl.Cl.Cl.N#Cc1ccc(CCNc2nccc(-c3cccc(CN4CCNCC4)c3)n2)cc1 [GSK2137462] | 75%
30 | Cn1cncc1C(=O)NC1CCN(c2ccnc(Nc3ccc(F)cc3)n2)C1 (stereo not shown) [GSK1379717] | 5%
31 | CS(=O)(=O)CCNCc1nc(-c2ccc3ncnc(Nc4ccc5c(cnn5Cc5ccccc5)c4)c3c2)cs1.Cl.Cl [GW569716] | 0%
32 | Cc1cnc(N)c(/C=C/c2cncc(C(=O)NCCc3ccc(Cl)cc3Cl)c2)c1.Cl [GSK190937] | 11%
33 | CNCc1ccc2nc(NC(=O)c3ccc(C(C)(C)C)cc3)cn2c1 | 1%
34 | CNc1cc(-c2ccc3c(N)n[nH]c3c2)nc(N)n1 [GSK2224810] | 37%
35 | CNc1nc(-c2ccc3c(N)n[nH]c3c2)cc(N2C[C@@H](C(=O)Nc3ccccc3)CC[C@H]2C)n1 [GSK2298859] | 43%
36 | COc1ccc(Nc2nccc(N3CCC(NC(=O)c4cc5ccccc5s4)C3)n2)cc1 (stereo not shown) [GSK1379738] | 25%
37 | COc1ccc(CSc2nnc(-c3ccc4nccn4c3)o2)cc1C(F)(F)F | 1%
